# Shown are actives, neighbours in structure and some others; about 6.8% of the full set was active somewhere.
# HCV NS3h FP: blocks HCV NS3 helicase binding to DNA. NS3h Cy5-dT15 DNA binding, fluorescence polarization. inhibition, % at 100 µM. 16,000 compounds, 1.6% hits. AID 687043;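 active means inhibition above the average over every tested compound plus 3 SD, cut at about 40% in these data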
# Cy5 interf NS3h: Cy5 fluorescence interference, HCV helicase counter-screen. 16,000 compounds, 6% hits. fluorescence interference ratio at 100 µM. Cy5-dT15 DNA with NS3h; actives lie on both sides; signal over control mean, under 1 quenches;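 active means compound fluorescence over control fluorescence at most 0.8, a quencher, or at least a set upper limit, an enhancer; inactive means ratio between 0.8 and the set upper limit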
# HCV NS3h conf: confirmation of hepatitis C virus NS3 helicase inhibitors. shares compounds with HCV NS3h FP. NS3h binding to Cy5-dT15 DNA, fluorescence polarization. inhibition, % at 100 µM. 240 compounds, 20% hits;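 active means percent inhibition of 50% or more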
# SSB FP counter: counter-screen for HCV NS3 helicase inhibitors: E. coli SSB binding; shares compounds with HCV NS3h FP; E. coli SSB binding Cy5-dT15, fluorescence polarization; inhibition, % at 100 µM; 240 compounds, 40% hits; AID 720486;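 active means inhibition of at least 50%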;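 further: displacers lower Cy5 polarization so higher inhibition means more SSB displaced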
# Target sequence (P0AGE0 whole entry, looked up): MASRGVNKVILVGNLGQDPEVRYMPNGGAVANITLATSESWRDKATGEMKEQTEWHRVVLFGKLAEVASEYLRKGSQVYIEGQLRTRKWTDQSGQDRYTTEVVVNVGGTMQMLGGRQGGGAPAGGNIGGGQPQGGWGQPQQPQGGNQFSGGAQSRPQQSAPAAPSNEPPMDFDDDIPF
# Cy5 SSB fluor CB: Cy5 fluorescence interference in NS3h counter-screen | shares compounds with HCV NS3h FP | Cy5-dT15/E. coli SSB fluorescence interference; actives lie on both sides | fluorescence interference ratio at 100 µM | 240 compounds, 8% hits | AID 720487;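 active means fluorescence interference ratio at or above 1.2, signal boosting, or at or below 0.8, signal quenching; inactive means ratio between 0.8 and 1.2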
# Cy5 interf conf: confirmation counter-screen for HCV NS3 helicase inhibitors: fluorescence interference; 240 compounds, 44% hits; fluorescence interference ratio at 100 µM, hits read low; Cy5-dT15 DNA/NS3h fluorescence interference counterscreen; shares compounds with HCV NS3h FP; AID 720489;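 active means fluorescence interference ratio at or below 0.8 quencher or at or above a set limitenhancer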
# A number is an active result; n = inactive.
SMILES,HCV NS3h FP,Cy5 interf NS3h,others
Cc1cc([N+](=O)[O-])nn1CC(=O)Nc1ccc(Cl)cc1C(=O)c1ccccc1,n,0.57,
Cc1ccc(NC(=O)c2nc[nH]c2C(=O)Nc2ccc(Br)cc2C(=O)c2ccccc2)cc1,n,n,
Cc1ccc(N2C(=O)/C(=C/c3ccc(-c4cccc(C(=O)O)c4)o3)C(=O)NC2=S)cc1,83,n,HCV NS3h conf=55;SSB FP counter=105;Cy5 SSB fluor CB=n;Cy5 interf conf=n
Cc1ccc(-n2c(C)cc(/C=C3\C(=O)NC(=S)N(c4ccccc4)C3=O)c2C)cc1,n,n,
Cc1ccc(N2C(=O)NC(=O)/C(=C/c3ccc(-c4cccc(C(=O)O)c4)o3)C2=O)cc1,50,n,HCV NS3h conf=89;SSB FP counter=70;Cy5 SSB fluor CB=n;Cy5 interf conf=n
CCCCCC1(C)NCCN2C(=O)CSC21 (centres undefined),n,n,
O=C1NC(=S)N(c2ccc(Br)cc2)C(=O)/C1=C/c1ccc(-c2ccccc2C(=O)O)o1,n,n,
COc1ccc(CN2CCNCC2)cc1OC,n,n,
Cc1cc(C=C2C(=O)NC(=O)NC2=O)c(C)n1C,n,n,
COc1ccc(C=C2C(=O)NC(=O)NC2=O)c(OC)c1,61,n,HCV NS3h conf=n;SSB FP counter=n;Cy5 SSB fluor CB=n;Cy5 interf conf=n
CC(=O)c1ccc(OC(=O)Cc2ccccc2)cc1,n,n,
Cc1cc(OCC(=O)c2ccccc2)c2c3c(c(=O)oc2c1)CCC3,n,n,
Cn1c(O)c(C=C2C=CC=N2)c(=O)[nH]c1=O,n,n,
O=C1NC(=S)N(c2ccccc2F)C(=O)C1=Cc1ccco1,106,0.65,HCV NS3h conf=113;SSB FP counter=123;Cy5 SSB fluor CB=0.77;Cy5 interf conf=n
O=C1CC(=O)N(c2ccc(F)cc2)C(=S)N1,n,n,
CC(Nc1ccc([N+](=O)[O-])c2cccnc12)c1ccc(Br)cc1 (centres undefined),n,0.68,
CC1(C)CN1S(=O)(=O)c1ccc(Cl)cc1 (centres undefined),n,n,
COc1cc(C=C2C(=O)N(C)C(=O)N(C)C2=O)ccc1OCCOc1ccccc1,n,n,
Cc1cc(C)cc(-n2c(C)cc(C=C3C(=O)NC(=O)NC3=O)c2C)c1,n,n,
COC(=O)c1ccc(-c2ccc(C=C3C(=O)NC(=S)NC3=O)o2)cc1,n,n,
O=C1NC(=S)N(c2ccccc2)C(=O)/C1=C/c1ccc(-c2ccc(C(=O)O)c(Cl)c2)o1,68,n,HCV NS3h conf=66;SSB FP counter=95;Cy5 SSB fluor CB=n;Cy5 interf conf=n
Cc1ccc(C2c3c(c4ccccc4oc3=O)Oc3c2c(=O)oc2ccccc32)cc1,n,n,
CCOC(=O)C(P(=O)(OCC)OCC)P(=S)(c1ccccc1)c1ccccc1 (centres undefined),n,n,
O=[N+]([O-])c1ccc(N2CCNCC2)cc1NCCOc1ccccc1,n,0.7,
O=c1oc2ccccc2c(O)c1C(c1cccc(F)c1)c1c(O)c2ccccc2oc1=O,n,n,
SMILES,HCV NS3h FP,Cy5 interf NS3h,others
O=C1c2ccccc2C(=O)N1Cc1nc2ccccc2c(=O)n1-c1ccncc1,n,n,
CN1C(=O)C(=Cc2ccc(-c3cccc(C(=O)O)c3)o2)C(=O)N(C)C1=O,n,n,
Cc1cc(OCC(N)=O)c2c3c(c(=O)oc2c1)CCC3,n,n,
O=C1NC(=O)C(=Cc2ccc(OCc3cccc(C(=O)O)c3)cc2)C(=O)N1,n,n,
CCOc1ccc(N2C(=O)NC(=O)/C(=C\c3ccc(Sc4nc5ccccc5[nH]4)o3)C2=O)cc1,n,n,
O=C1NC(=O)C(=Cc2ccc(-c3ccccc3C(=O)O)o2)C(=O)N1,68,n,HCV NS3h conf=54;SSB FP counter=n;Cy5 SSB fluor CB=n;Cy5 interf conf=n
Cc1cc(/C=C2\C(=O)NC(=O)N(c3cccc(Br)c3)C2=O)c(C)n1C,n,n,
Cc1cccc(N2C(=O)NC(=O)/C(=C/c3ccc(-c4ccc(C(=O)O)c(Cl)c4)o3)C2=O)c1,n,n,
CCCCOC(=O)COc1cc(C)cc2oc(=O)c3c(c12)CCC3,54,n,HCV NS3h conf=n;SSB FP counter=n;Cy5 SSB fluor CB=n;Cy5 interf conf=n
COc1ccc(N2C(=O)/C(=C/c3ccc(-c4cc(C(=O)O)ccc4Cl)o3)C(=O)NC2=S)cc1,n,n,HCV NS3h conf=n;SSB FP counter=67;Cy5 SSB fluor CB=n;Cy5 interf conf=0.8
COc1ccc(CN2CCNCC2)c(OC)c1,n,n,

# Compound activity deposited in PubChem BioAssay by Milwaukee Institute for Drug Discovery.
